Experimental data published in PubChem BioAssay (NCATS).
Records with an inconclusive call do not appear. A number with no mark means an inactive call. The source made the active and inactive calls. Calls follow the shape of the dose curve; as a rule, active = well fitted cell-killing curve with a large enough effect; inconclusive = small, poorly fitted or top-dose-only effect, or effect the other way; inactive = no such curve, though single readings can be large or run the other way.

Assay: Quantitative highthroughput screen to assess conditional lethalithy of SEM cells grown in RPMI1640 with unreated serum (RPMI+s) (AID 1963883);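 as to viability: 100% = DMSO wells and 0% = empty wells without cells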
Settings: SEM B-ALL cells, CellTiter-Glo viability, 48 h; series mostly up to 45.8 µM; viability: at the top concentration
Summary of the method: (§1)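 Each medium arm—HPLM with 10% dialyzed FBS, or RPMI1640 with 5 mM glucose and 10% untreated or dialyzed FBS—was screened against an 11-point, 3-fold compound titration for 48 h at 37 °C, with CellTiter-Glo luminescence as endpoint.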
Also: nearly all actives have a fitted effect of over 35% in size.
Potency is read from the fitted curve at half-maximal effect.

| SMILES | viability [%] | Potency |
| --- | --- | --- |
| CNC(=O)c1ccc2cc(C3(O)CCn4cncc43)ccc2c1 (stereo not drawn) | 96.4 | – |
| COc1ncc(-c2ccc3c(Nc4cc(Oc5cc(F)cc(F)c5)cc(C(=O)O)c4)c(S(=O)(=O)NC4CC4)cnc3c2)c(OC)n1 | 98.6 | – |
| O=C1CCC[C@@H]2[C@H]3CCC[N+]4([O-])CCC[C@@H](CN12)[C@@H]34 (stereo partly drawn) | – | 7.43 µM (active) |
| CN(CCOc1ccc(NS(C)(=O)=O)cc1)CCc1ccc(NS(C)(=O)=O)cc1 | 82.3 | – |
| CC[C@@H]([C@H](C)O)n1ncn(-c2ccc(N3CCN(c4ccc(OCC5CO[C@@](Cn6cncn6)(c6ccc(F)cc6F)C5)cc4)CC3)cc2)c1=O (stereo partly drawn) | 88.8 | – |
| O=C(c1ccc(F)cc1)C1CCN(CCn2c(=O)[nH]c3ccccc3c2=O)CC1 | 105 | – |
| CC(O)C1C(=O)N2C(C(=O)O)=C(SC3CNC(C(=O)N(C)C)C3)C(C)C12 (stereo not drawn) | 99.4 | – |
| COc1ccc(F)c(F)c1C(=O)c1cnc(NC2CCN(S(C)(=O)=O)CC2)nc1N | – | 4.18 µM (active) |
| COc1ccc2c(Oc3ccc(NC(=O)c4c(C)n(CC(C)(C)O)n(-c5ccccc5)c4=O)cc3F)ccnc2c1 | – | 3.32 µM (active) |
| CC1CNc2c(cccc2S(=O)(=O)N[C@@H](CCCN=C(N)N)C(=O)N2CC[C@@H](C)C[C@@H]2C(=O)O)C1 (stereo partly drawn) | 101 | – |
| Cc1cnc(Nc2ccc(OCCN3CCCC3)cc2)nc1Nc1cccc(S(=O)(=O)NC(C)(C)C)c1 | 77.7 | – |
| CCn1c(-c2nonc2N)nc2cncc(CNC3CCNCC3)c21 | – | 2.35 µM (active) |
| C[C@@H](NCCCc1cccc(C(F)(F)F)c1)c1cccc2ccccc12 | 101 | – |
| COc1ccc2[nH]cc(CCNC(C)=O)c2c1 | 98.1 | – |
| CCCOc1ccc(C(=O)OCCN(CC)CC)cc1N | 84.9 | – |
| CC1CCN(c2cc(N3CCN(C)CC3)ccc2NC(=O)c2cc(C#N)c[nH]2)CC1 | 79.5 | – |
| COc1ccc([C@@H]2CNC(=O)C2)cc1OC1CCCC1 | 96.5 | – |
| CN1CC[C@@H](c2c(O)cc(O)c3c(=O)cc(-c4ccccc4Cl)oc23)[C@@H](O)C1 | – | 0.418 µM (active) |
| COC(=O)Nc1cc(Nc2cc(NC3CC3)c3ncc(C#N)n3n2)c(Cl)c(N2CCN(C)CC2)c1 | – | 2.63 µM (active) |
| Cc1cc(Nc2ncnc3ccc(-c4ccc(CNCCS(C)(=O)=O)o4)cc23)ccc1Oc1ccn2ncnc2c1 | – | 0.0935 µM (active) |
| CN(C)c1nc(N(C)C)nc(N(C)C)n1 | 106 | – |
| CC(NCCc1ccc(O)cc1)C(O)c1ccc(O)cc1 (stereo not drawn) | 99.2 | – |
| CN1CCN(Cc2ccc(NC(=O)Nc3ccc(Oc4cc(NC(=O)C5CC5)ncn4)cc3)cc2C(F)(F)F)CC1 | – | 0.0118 µM (active) |
| CC(C)C[C@H](NC(=O)[C@@H](NC(=O)c1cccc(-c2ccccc2)n1)[C@@H](C)O)B(O)O | – | 0.0132 µM (active) |
| Cc1nc(N)ncc1-c1nc(N2CCOCC2)c2sc(C(C)(C)O)cc2n1 | – | 0.0332 µM (active) |
| Cn1cnc2c(F)c(Nc3ccc(Br)cc3Cl)c(C(=O)NOCCO)cc21 | – | 0.469 µM (active) |
| CN1CCC(COc2cnc(-c3cccc(Cn4nc(-c5cccc(C#N)c5)ccc4=O)c3)nc2)CC1 | 95.2 | – |
| Oc1ccc(-c2nc(-c3ccc(F)cc3)c(-c3ccncc3)[nH]2)cc1 | – | 0.469 µM (active) |

Assay: Quantitative highthroughput screen to assess conditional lethalithy of SEM cells grown in RPMI1640 with dialyzed fetal bovine serum (RPMI+ds) (AID 1963884);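 as to viability: 100% = DMSO control wells and 0% = empty wells without cells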
Settings: SEM B-ALL cells, RPMI+dialyzed FBS, CellTiter-Glo viability, 48 h; series mostly up to 45.8 µM; viability: at the top concentration
Summary of the method: as §1

| SMILES | viability [%] | Potency |
| --- | --- | --- |
| CC(=O)OCC(CCn1cnc2cnc(N)nc21)COC(C)=O | 91.4 | – |
| CNC(=O)c1ccc2cc(C3(O)CCn4cncc43)ccc2c1 (stereo not drawn) | 97.1 | – |
| CC[C@@H]([C@H](C)O)n1ncn(-c2ccc(N3CCN(c4ccc(OCC5CO[C@@](Cn6cncn6)(c6ccc(F)cc6F)C5)cc4)CC3)cc2)c1=O (stereo partly drawn) | 91.2 | – |
| O=C(c1ccc(F)cc1)C1CCN(CCn2c(=O)[nH]c3ccccc3c2=O)CC1 | 101 | – |
| CC(O)C1C(=O)N2C(C(=O)O)=C(SC3CNC(C(=O)N(C)C)C3)C(C)C12 (stereo not drawn) | 79.4 | – |
| COc1ccc(F)c(F)c1C(=O)c1cnc(NC2CCN(S(C)(=O)=O)CC2)nc1N | – | 5.9 µM (active) |
| CCn1c(-c2nonc2N)nc2cncc(CNC3CCNCC3)c21 | – | 10.5 µM (active) |
| CC1CCN(c2cc(N3CCN(C)CC3)ccc2NC(=O)c2cc(C#N)c[nH]2)CC1 | 85 | – |
| COc1ccc([C@@H]2CNC(=O)C2)cc1OC1CCCC1 | 93.7 | – |
| CN1CC[C@@H](c2c(O)cc(O)c3c(=O)cc(-c4ccccc4Cl)oc23)[C@@H](O)C1 | – | 0.469 µM (active) |
| Nc1ncnc2c1ncn2[C@@H]1O[C@H](CO)[C@@H](O)[C@@H]1O | 101 | – |
| Cc1c(-c2ccnn2C)cc(C(=O)NCc2ccc(S(C)(=O)=O)cn2)c(=O)n1-c1cccc(C(F)(F)F)c1 | 84 | – |
| Cc1cc(Nc2ncnc3ccc(-c4ccc(CNCCS(C)(=O)=O)o4)cc23)ccc1Oc1ccn2ncnc2c1 | – | 0.332 µM (active) |
| O[C@@H](COc1cccc2ncccc12)CN1CCN(C2c3ccccc3[C@@H]3[C@H](c4ccccc42)C3(F)F)CC1 (stereo partly drawn) | 96.3 | – |
| Cc1nc(N)ncc1-c1nc(N2CCOCC2)c2sc(C(C)(C)O)cc2n1 | – | 0.0743 µM (active) |
| Cn1cnc2c(F)c(Nc3ccc(Br)cc3Cl)c(C(=O)NOCCO)cc21 | – | 0.469 µM (active) |
| COC(=O)N1CC2(CC2)C[C@H](C(=O)NO)[C@H]1C(=O)N1CCN(c2ccccc2)CC1 | – | 0.66 µM (active) |
| CN1CCC(COc2cnc(-c3cccc(Cn4nc(-c5cccc(C#N)c5)ccc4=O)c3)nc2)CC1 | 95.8 | – |
| Oc1ccc(-c2nc(-c3ccc(F)cc3)c(-c3ccncc3)[nH]2)cc1 | – | 0.372 µM (active) |
| CCN(CC)CCNC(=O)c1ccc2nc(-c3ccccc3)c(-c3ccc(CN4CCC(n5c(=O)[nH]c6ccccc65)CC4)cc3)nc2c1 | – | 0.166 µM (active) |
